SRC1 inh – human NCOA1 inhibition; inhibition, % at 3.6 µM; AID 588354; HEK293 GAL4-SRC1 luciferase reporter, luminescence; 0.12% of 360,000 active;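 active means inhibition above the campaign mean plus 3 SD, with each screening campaign given its own cutoff, cut at about 60% in these data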;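 further: 0% = DMSO treated cells and 100% = gossypol at 36 µM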
SRC3 inh – inhibitors of human steroid receptor coactivator 3 (SRC3) | HEK293 GAL4-SRC3 luciferase reporter, luminescence | inhibition, % at 3.6 µM | 0.17% of 360,000 active;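 active means inhibition above a per-campaign cutoff, the mean of all compounds plus 3 SD, cut at about 60% in these data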;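 further: 0% = DMSO-treated cells and 100% = gossypol-treated cells at 36 µM; higher means less SRC3-driven luciferase light from the GAL4 reporter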
NR2F2 inh – NR2F2 (human) inhibition, primary screen; HEK293T NGFI-A luciferase reporter, luminescence; inhibition, % at 8.6 µM; 0.7% of 370,000 active; P24468;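 active means inhibition above a per-plate cutoff, mean inhibition of test wells between control levels plus 3 SD, cut at about 38% in these data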;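 further: cells cotransfected with COUP-TFII expression vector driving the NGFI-A reporter; 0% = median of COUP-TF2 test wells and 100% = reporter-only cells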
SRC2 inh – inhibits human steroid receptor coactivator 2. inhibition, % at 9 µM. Q15596. AID 651957. 0.17% of 370,000 active. HEK293 GAL4-SRC2 luciferase reporter, luminescence;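 active means inhibition above the mean inhibition of all tested compounds plus 3 SD, set per campaign, cut at about 52% in these data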;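 further: 0% = DMSO treated cells and 100% = cells given Gossypol at 36 µM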
LRH-1 inv ag – suppresses constitutive activity of human LRH-1 | inhibition, % at 3.6 µM | 0.13% of 360,000 active | O00482 | HEK293T StAR-luciferase reporter, LRH-1 transfected, 24 h;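 active means inhibition above the mean inhibition of all tested compounds plus 3 SD, cut at about 73% in these data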;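 further: 0% = DMSO wells and 100% = reporter-only cells lacking LRH-1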
Gal4-VP16 ctr – VP16 inhibition counter-screen for COUP-TFII. shares compounds with NR2F2 inh. HEK293 Gal4-VP16 luciferase reporter, luminescence. inhibition, % at 8.5 µM. 25% of 2,500 active. AID 687007; in the data active means inhibition above about 13%
NR2F2 inh conf – COUP-TFII (NR2F2) inhibition, confirmation assay. shares compounds with NR2F2 inh. HEK293 NGFI-A luciferase reporter, luminescence. inhibition, % at 8.5 µM. 45% of 2,500 active. AID 687008;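 active means mean inhibition over three repeats above a set limit taken from the earlier primary screen, cut at about 38% in these data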;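 further: 100% = cells given the luciferase reporter alone without the COUP-TF2 vector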
* = called active by the depositor; . = no result shown. A selection: hits, their analogues and other compounds. The true share with any hit is near 0.81%.

SMILES	SRC1 inh	SRC3 inh	NR2F2 inh	SRC2 inh	LRH-1 inv ag	Gal4-VP16 ctr	NR2F2 inh conf
c1ccc(CN2CCN(c3ncnc4sccc34)CC2)cc1	.	.	71*	.	.	0	50*
COc1ccc(NC(=O)CSc2nnc(-c3cccc(O)c3)o2)cc1	4	4	-10	-11	22	.	.
Cc1nc(Nc2ncc(C(=O)Nc3c(C)cccc3Cl)s2)cc(N2CCN(CCO)CC2)n1	.	.	39*	-7	.	3	18
Cc1nn(Cc2ccc(C(=O)NC(C)(C)C)o2)c(C)c1Br	17	3	48*	37	10	1	34
Oc1cccc2cc(Nc3ccccc3)cnc12	57	69*	55*	14	90*	-9	46*
O=C(O)CNS(=O)(=O)c1ccc(Br)s1	1	11	3	-9	-7	.	.
COCCn1c(C)cc(C2=NNC(=Nc3ccccc3F)SC2)c1C	84*	85*	90*	84*	87*	36*	80*
O=C(CC1SCCNC1=O)NCc1ccccc1 (stereo not drawn)	0	-2	-6	3	-16	.	.
COc1ccc(CN(C)Cc2nc(Cc3cccc(F)c3)no2)c2cccnc12	19	28	60*	23	32	-10	47*
CC(C)CCCCCCCCCCCCC(=O)NCC(=O)NC1C(C)OC(Nc2ncnc3nc[nH]c23)C(O)C1O (stereo not drawn)	87*	91*	78*	40	88*	14*	82*
C[C@@H]1C[C@@H]2O[C@H]2CCCCC(=O)Cc2cc(O)cc(O)c2C(=O)O1	.	.	63*	41	.	59*	65*
O=C(c1ccc(S(=O)(=O)c2ccc(F)cc2)c([N+](=O)[O-])c1)N1CCCCCC1	6	37	43*	39	30	18*	22
O=C(NCCc1ccc(F)cc1)c1cc(=O)c2ccccc2o1	-12	-4	1	-24	-15	.	.
COCCn1c(C)cc(C(=O)COC(=O)c2ccccc2Br)c1C	81*	81*	87*	74*	78*	72*	95*
CCOC(=O)C1CCCN(C(=O)c2ccc3nc(-c4cccc(OC)c4)oc3c2)C1 (stereo not drawn)	-93	-34	-23	-37	-47	.	.
COc1cc(CC(=O)OCC(=O)Nc2sccc2C(N)=O)cc(OC)c1OC	5	8	43*	22	9	-14	3
COc1ccc(C(C(=O)NC2CCCC2)n2c(Cc3cc(F)cc(F)c3)nc3ccccc32)cc1 (stereo not drawn)	.	.	10	12	19	.	.
CCOc1cc(/C=N/Nc2nnc(C)n2N)ccc1O	9	6	49*	-3	55	5	9
CC1C(=O)N(Cc2ccccc2F)c2ccccc2N1C(=O)c1c(F)cccc1F (stereo not drawn)	11	16	47*	11	-11	-5	18
COc1cc(OC)cc(C(=O)NNC(=O)CCNC(=O)c2ccc(Br)cc2)c1	-14	5	-1	14	-12	.	.
Cc1ccc(N2C(=O)N(CC(=O)N3c4ccccc4CC3C)C(=O)C2C)cc1 (stereo not drawn)	-2	-21	0	1	16	.	.
Cc1cccc(NC(=O)CN2CCN(C(=O)CNC(=O)c3ccc(-c4ccccc4)cc3)CC2)c1C	16	-3	55*	-2	-8	-8	16
CCCCNC(=O)COC(=O)c1c2c(nc3ccccc13)/C(=C/c1cccs1)CC2	-2	-15	31	-8	46	.	.
CSc1nnc2c(n1)C[C@H](c1ccccc1)[C@@H](C)[C@@H](C(=O)N1CCCC1)C2	.	.	3	23	.	.	.
Cc1cc(C)c2c(N)c(C(=O)Nc3ncc(C)s3)sc2n1	46	49	74*	77*	52	35*	67*
